Results filed as inconclusive are left out. Activity calls are given as the source filed them. How the source made its calls: active means hit-call score of the fitted dose curve at least 0.9, where 1 is the maximum; inconclusive means response in the unintended direction; inactive means score below 0.9.

Read-out in this experiment: sulfotransferase (SULT2A), SULT2A1 (gene 6822)
Put plainly: CLD_SULT2A_48hr: CellzDirect (CLD) Gene Expression Assay for sulfotransferase (SULT2A) at 48 hours (AID 2283710).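 Further: hits raise SULT2A1 transcript above the 0.2% DMSO vehicle baseline.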 As to the method: CLD_48hr is a cell-based, multiplexed-readout assay that uses hepatocyte, a human liver primary cell, with measurements taken at 48 hours after chemical dosing in a 96-well plate.CLD_SULT2A_48hr is one of 16 assay component(s) measured or calculated from the CLD_48hr assay. It is designed to make measurements of mRNA induction, a form of inducible reporter, as detected with chemiluminescence signals by Quantitative Nuclease Protection Assay (qNPA) technology.Data from the assay component CLD_SULT2A_48hr was analyzed at the endpoint, CLD_SULT2A_48hr, in the positive analysis fitting direction relative to DMSO as the negative control and baseline of activity. Using a type of inducible reporter, gain-of-signal activity can be used to understand changes in the reporter gene as they relate to the gene SULT2A1. Furthermore, this assay endpoint can be referred to as a primary readout. To generalize the intended target to other relatable targets, this assay endpoint is annotated to the transferase intended target family, where subfamily is sulfotransferase.
Human hepatocyte cultures were treated daily for two consecutive days with fresh dosing solutions containing appropriate concentrations of the 320 ToxCast chemicals (chemical identities were blinded to CellzDirect and other ToxCast collaborators), vehicle control (0.2% DMSO), and positive control inducers as summarized in Table 1. Due to the large number of treatment groups and chemicals examined, the ToxCast chemicals were divided into two groups (spanning two independent cultures of hepatocytes from separate donor preparations (Hu778: ToxCast plates 1 and 2; Hu776: ToxCast plates 3 and 4). Each preparation of human hepatocyte cultures was treated with respective vehicle control, medium only control, set of six positive controls/reference chemicals for the five hepatic receptor pathways, and a subset of eight of the ToxCast chemicals (indoxacarb, pyrithiobac-sodium, norflurazon, cyhalofop-butyl, methomyl, thiram, acetochlor, and propiconazole). These replicate data, coupled with internal replicates designed within the blinded ToxCast chemical library, provided additional data to evaluate interindividual differences between hepatocyte preparations and their potential impact on chemical profiles.Cell morphology and integrity were evaluated using phase-contrast microscopy as an indicator of hepatocyte cell health (Tyson & Green, 1987). Cultures for each treatment group (i.e., media, vehicle [0.2% DMSO], positive control inducers [multiple concentrations], and the ToxCast chemicals [multiple concentrations]) were observed and cell morphology was assessed relative to vehicle control cultures at each harvest time point (0, 6, 24, or 48 h). […] Images were evaluated at the conclusion of the study to assess changes in cell integrity and account for the effects of chemical exposure on uncharacteristic changes in concentration-dependent gene expression profiles. The results from these determinations of apparent cytotoxicity were annotated (yes/no) alongside the corresponding qNPA data for reference.At the conclusion of each treatment period, hepatocyte cultures (96-well) were washed with 1 volume of HBSS, lysed by addition of 25 ul ArrayPlate lysis buffer (HTG, Tucson, AZ), and 70 ul/well of Denaturation Oil, denatured by incubation at 95C for 10 min, and frozen at approximately -70C until analysis by nuclease protection assay (qNPA) (Roberts et al., 2007). For qNPA analysis, cell lysates were thawed at 50C for approximately 30 min, qNPA probes were added, and samples were incubated at 95C for 10 min to begin the detection process by denaturing the target RNA, dissociating the duplexes and secondary structure hybridization. At the conclusion of the hybridization period, S1 nuclease reagent was added to each sample to digest all nonprotected nucleotides at 50C for 60-90 min. […]
Regarding `CC(C)(C)[C@@H](O)[C@@H](Cc1ccc(Cl)cc1)n1cncn1`, the compound was classed as inactive. Still for that read-out and setting: as for `CCCN(CCC)c1c([N+](=O)[O-])cc(C(F)(F)F)c(N)c1[N+](=O)[O-]`, the entry is “inactive”. The term AC50 denotes the midpoint of the concentration-response curve, whichever way the signal moves. In the case of `CCCCC(CC)CN1C(=O)C2C3C=CC(C3)C2C1=O` (centres undefined), the half-maximal activity concentration (AC50) is 20 µM (active). `CSC(=O)c1cccc2nnsc12`: the outcome was inactive.

For `COC(=O)CSc1cc(N=c2sc(=O)n3n2CCCC3)c(F)cc1Cl`, the compound was called inactive. With `COC(=O)c1ccccc1C(=O)O`, the call was inactive.

As to `CCC(O)=C1C(=O)CC(C(=O)O)CC1=O` (centres undefined), the compound was classed as inactive. Same read-out and setting: as for `C#CCOC(=O)[C@@H](C)Oc1ccc(Oc2ncc(Cl)cc2F)cc1`, the entry is “inactive”; as for `CCOC(=O)C(C)Oc1ccc(Oc2nc3ccc(Cl)cc3o2)cc1` (centres undefined), “inactive”. Still for that read-out and setting: the value for `CCN(CC)C(=O)c1cccc(C)c1` was “inactive”; that for `CCNc1nc(N)nc(Cl)n1` was “inactive”; that for `COC(=O)c1c(Cl)nn(C)c1S(=O)(=O)NC(=O)Nc1nc(OC)cc(OC)n1` was “inactive”. On the same count and under the same terms, as for `COC(=O)c1ccc(CNS(C)(=O)=O)cc1S(=O)(=O)NC(=O)Nc1nc(OC)cc(OC)n1`, the entry is “inactive”; as for `CCOC(=O)COc1cc(-n2ncc(C(F)(F)F)c(C)c2=O)c(F)cc1Cl`, “inactive”.

As to `CCCOC(=O)c1ccc(C(=O)OCCC)nc1`, the compound was classed as inactive. On the same count and under the same terms, as for `CCC(C)OC(=O)N1CCCCC1CCO` (centres undefined), the entry is “inactive”; as for `CCOC(=O)NCCOc1ccc(Oc2ccccc2)cc1`, “inactive”; as for `CCCN(CCC)C(=O)SCC`, “inactive”. Same read-out and setting: as for `CC(C)(c1ccc(O)cc1)c1ccc(O)cc1`, the entry is “inactive”. Take `CCOC(=O)C(C)Oc1ccc(Oc2cnc3cc(Cl)ccc3n2)cc1` (centres undefined): the outcome was inactive. The same measure, in the same setting: the value for `CCN(Cc1c(F)cccc1Cl)c1c([N+](=O)[O-])cc(C(F)(F)F)cc1[N+](=O)[O-]` was “inactive”; that for `CCCCOC(=O)C(C)Oc1ccc(Oc2ccc(C(F)(F)F)cn2)cc1` (centres undefined) was “inactive”. Regarding `CC1(C)C(C=C(Cl)Cl)C1C(=O)OCc1cccc(Oc2ccccc2)c1` (centres undefined), the compound was classed as inactive.

As for `CCCCOCCOCCOCc1cc2c(cc1CCC)OCO2`, the AC50 is 12 µM (active). Still for that read-out and setting: as for `c1ccc(Nc2ccccc2)cc1`, the figure is 3.48 µM (active).

In the case of `COCCO`, the compound was called inactive. On the same count and under the same terms, the value for `CCSC(=O)N(CC(C)C)CC(C)C` was “inactive”; that for `OB(O)O` was “inactive”; that for `Cc1nn(C)c(Oc2ccccc2)c1C=NOCc1ccc(C(=O)OC(C)(C)C)cc1` was “inactive”. `COc1c(Cl)ccc(Cl)c1C(=O)O`: the compound was classed as inactive. For the compound `CCOC(=O)[C@H](C)Oc1ccc(Oc2nc3ccc(Cl)cc3o2)cc1`, the result was inactive. `COC(=O)c1ccc(I)cc1S(=O)(=O)NC(=O)Nc1nc(C)nc(OC)n1`: the call was inactive. The same measure, in the same setting: the value for `CCCOC(=O)NCCCN(C)C` was “inactive”; that for `CCCCC(CC)COC(=O)c1ccccc1C(=O)O` (centres undefined) was “inactive”.

Source of the values: PubChem BioAssay (EPA / NIEHS).
